# Measured values taken from PubChem BioAssay AID1117353 (Cheminformatics & Chemogenomics Research Group (CCRG), …, 2015).
# The source made the active and inactive calls. Rule as the data show it: active = inhibition above about 50%; inactive = the rest.
# Target: Vascular endothelial growth factor receptor 2 (Homo sapiens) (UniProt P35968)
# Assay: Biochemical primary assay, inhibitors of H. sapiens VEGFR2, LANCE Ultra time-resolved FRET readout, NPC library (AID 1117353)
# Conditions: LANCE Ultra TR-FRET kinase assay; series mostly up to 20 µM
# Chain of Vascular endothelial growth factor receptor 2 (Homo sapiens) (P35968 whole entry, looked up): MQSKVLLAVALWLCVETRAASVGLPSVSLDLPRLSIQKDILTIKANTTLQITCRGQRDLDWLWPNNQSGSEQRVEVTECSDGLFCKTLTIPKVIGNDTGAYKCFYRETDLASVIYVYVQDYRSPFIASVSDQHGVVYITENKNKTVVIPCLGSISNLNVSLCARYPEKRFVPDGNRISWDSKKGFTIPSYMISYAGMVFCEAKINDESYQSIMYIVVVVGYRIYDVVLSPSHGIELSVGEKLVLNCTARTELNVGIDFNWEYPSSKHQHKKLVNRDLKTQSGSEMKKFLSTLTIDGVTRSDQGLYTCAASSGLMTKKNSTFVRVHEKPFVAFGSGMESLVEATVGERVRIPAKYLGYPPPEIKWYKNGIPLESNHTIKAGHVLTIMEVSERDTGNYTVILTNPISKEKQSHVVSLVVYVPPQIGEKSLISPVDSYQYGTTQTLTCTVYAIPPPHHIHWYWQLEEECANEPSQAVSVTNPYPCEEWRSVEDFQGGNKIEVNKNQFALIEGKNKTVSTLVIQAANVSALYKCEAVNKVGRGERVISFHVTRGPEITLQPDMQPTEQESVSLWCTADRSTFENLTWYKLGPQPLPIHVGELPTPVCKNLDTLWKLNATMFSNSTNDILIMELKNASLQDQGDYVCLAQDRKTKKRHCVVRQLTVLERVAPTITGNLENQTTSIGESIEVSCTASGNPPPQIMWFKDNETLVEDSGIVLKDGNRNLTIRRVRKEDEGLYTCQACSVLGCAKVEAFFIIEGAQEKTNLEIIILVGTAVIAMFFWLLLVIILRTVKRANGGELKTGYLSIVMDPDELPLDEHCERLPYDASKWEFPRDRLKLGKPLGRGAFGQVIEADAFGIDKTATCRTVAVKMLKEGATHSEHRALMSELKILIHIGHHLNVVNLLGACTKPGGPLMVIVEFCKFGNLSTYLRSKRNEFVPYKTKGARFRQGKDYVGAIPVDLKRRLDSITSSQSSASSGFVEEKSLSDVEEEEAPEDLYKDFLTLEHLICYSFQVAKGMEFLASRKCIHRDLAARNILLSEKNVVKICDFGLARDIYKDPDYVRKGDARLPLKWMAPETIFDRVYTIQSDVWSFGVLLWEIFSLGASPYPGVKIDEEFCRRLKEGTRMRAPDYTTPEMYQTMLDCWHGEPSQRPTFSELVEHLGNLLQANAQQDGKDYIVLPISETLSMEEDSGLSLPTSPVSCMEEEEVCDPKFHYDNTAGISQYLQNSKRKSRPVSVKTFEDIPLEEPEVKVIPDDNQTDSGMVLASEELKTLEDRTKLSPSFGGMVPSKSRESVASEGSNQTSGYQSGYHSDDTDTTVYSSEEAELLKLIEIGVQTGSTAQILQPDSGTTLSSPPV
row,SMILES,outcome
1,Cc1ccc([N+](=O)[O-])[c]2c1[O][Hg]2,inactive
2,C=C(C)[C@H]1Cc2c(ccc3c2O[C@@H]2COc4cc(OC)c(OC)cc4[C@@H]2C3=O)O1,inactive
3,O=C(CCl)c1ccc(Cl)cc1Cl,inactive
